In PubChem BioAssay (NCATS):
Results filed as inconclusive are left out. Entries that show only a call come without a potency. Unmarked numbers belong to inactive results. Activity calls are given as the source filed them. The call rests on the fitted dose curve; in most records, active means well fitted inhibition curve with a large enough effect; inconclusive means small, poorly fitted or top-dose-only effect; inactive means no such curve, though single readings can be large or run the other way. Numbered stars: 1 amine (or outer) side, 2 acyl side, 3 side chain; on linkers, the order of the positions; unused ones are H or OH. Bridge positions count the residues as written; N and C are the ends. Square brackets hold non-standard residues; d marks the D form. Peptide text beside a SMILES is read from it. ξ: configuration not given here. X1 = CCCCCCCCCC(=O)[C@H](C(=O)[*:2])[C@@H]1CNC(=O)[C@@H](N[*:1])CS1; Phe(3R-OH) = O=C([C@@H](N[*:1])[C@H](O[*:3])c1ccccc1)[*:2]; NMeTrp(4-OMe) = CN[C@@H](Cc1c[nH]c2cccc(OC)c12)C(=O)O; X4 = O=C(C1CC2(c3ccc(O)cc3)c3ccccc3NC2N1[*:1])[*:2]; ξThr(3R)(O-yl) = C[C@@H](O[*:3])C(N[*:1])C(=O)[*:2]; NMeThr(3ξ) = CN[C@H](C(=O)O)C(C)O; ξW = NC(Cc1c[nH]c2ccccc12)C(=O)O; NMeL = CN[C@@H](CC(C)C)C(=O)O; NMeV = CN[C@H](C(=O)O)C(C)C; ξIle = CC[C@H](C)C(N)C(=O)O; ξY = NC(Cc1ccc(O)cc1)C(=O)O; ξV = CC(C)C(N)C(=O)O

Experiment: qHTS for Hypoxia signaling pathway (HIF-1) antagonists against the NCATS CANVASS Library (AID 1347374); further: nearly all actives have a fitted effect of over 60% in size;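 on activity change, negative = inhibition: HRE-bla ME-180 cells stimulated with cobalt chloride to stabilize HIF-1alpha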
Details: HRE-bla ME-180 cells, HIF-1 beta-lactamase reporter, CoCl2; series mostly up to 38.3 µM
Description: Natural products and their derivatives continue to be wellsprings of nascent therapeutic potential. However, many laboratories have limited resources for biological evaluation, leaving their previously isolated or synthesized compounds largely or completely untested. To address this issue, the Canvass library of natural products was assembled (https://tripod.nih.gov/canvass), in collaboration with academic and industry researchers, for quantitative high-throughput screening (qHTS) across a diverse set of cell-based and biochemical assays. […] We collected pure natural products to circumvent deconvolution and structure elucidation due to time and resource limitations. The library was formatted into 1536-well plates and evaluated in 50 qHTS (in an 11-pnt concentration series) bioassays with broad scope of disease-relevant mechanisms. The resulting data set from 50 different assays was then systematically analyzed to identify overall trends and specific natural products with interesting biological activities. Reported herein are the results of each individual qHTS and their corresponding assay protocol. During hypoxic conditions, the cellular responses are regulated in large part through the activation of the heterodimeric transcription factor called hypoxia-inducible factor-1 (HIF-1). The assay used is a beta-lactamase reporter gene under control of the hypoxia responsive element (HRE) that has been stably integrated into ME-180 cells. This assay identifies inducers of the HIF-1-signaling pathway. The cytotoxicity of the compound library against HRE-bla ME-180 cell line was tested in parallel by measuring cell viability using CellTiter-Glo assay (Promega, Madison, WI) in the same assay wells. The compounds were also tested for auto fluorescence that may interfere with the biological target readout resulting in potential false positives and/or negatives. National Center for Advancing Translational Sciences (NCATS), Rockville, MD National Institute of Health (NIH), Bethesda, Maryland
HIF-1 antagonist assay protocol: 1. HRE-bla ME-180 cells were dispensed at 2,000 cells per well in 5 uL of assay medium containing 0.5% dialyzed FBS into black wall/clear-bottom 1536-well plates using a Multidrop Combi (Thermo Scientific, Waltham, MA) dispenser. 2. After the assay plates were incubated at 37C and 5% CO2 for 5 hrs, 23 nL of compounds dissolved in DMSO, positive controls or DMSO only was transferred to each well of the assay plate using a Pintool station (Kalypsys, San Diego, CA). 3. One microliter of 60 uM CoCl2 (which enhance the stability of HIF-1alpha) or 1 uL of assay medium was added to the wells using BioRAPTR dispenser. 4. The assay plates were then incubated at 37C and 5% CO2 for 17 hrs. 5. One microliter of CCF4 dye was added the assay plate and incubated at room temperature for 2 hours. 6. The fluorescence intensity was obtained using the EnVision (PerkinElmer, Shelton, CT) plate reader using a 405 nm excitation, and 460 and 530 nm emission filters. 7. To assess cell viability (and for data normalization), 4uL of CellTiter-Glo (Promega) was added to the assay plate using the BioRAPTR dispenser and incubated at room temperature for 30 min. 8. Luminescence signal was obtained using the ViewLux microplate reader (PerkinElmer) using a clear emission mirror, and a 15 sec exposure time, 1x binning settings.
Potency means the concentration at half of the fitted maximal effect.

Row | Structure (SMILES) | Potency | activity change, negative = inhibition
1 | COc1ccc2cc(NC(=O)C3=NO[C@H]4[C@H](O)C=C[C@@H](Cl)[C@@]4(O)C3)c(=O)oc2c1OC | inactive | –
2 | C=C1C[C@@]23C=CC(=O)[C@@](C)(CCC(=O)Nc4c(O)ccc(C(=O)O)c4O)C2C[C@@H]1CC3O (stereo not given in full) | inactive | –
3 | CN1C(=O)[C@]23SS[C@@]1(C)C(=O)N2[C@H]1Nc2ccccc2[C@]1(c1c[nH]c2ccccc12)[C@@H]3O | 0.941 µM (active) | –
4 | CN1CCc2cc3c(c4c2[C@H]1[C@@H](O)c1ccccc1-4)OCO3 | 11.8 µM (active) | –
5 | C[C@@H]1C(=O)[C@]23CC[C@H]1C[C@]21O[C@H]2C(C)(C)C=CC(=O)[C@]23COC1=O | inactive | –
6 | CC(=O)[C@@H]1[C@@H](O)C[C@H]2[C@]3(C)CC[C@H]4C(C)(C)CCC[C@]4(CO)[C@H]3C[C@H]3OC(=O)[C@@H]1[C@@]32C | inactive | –
7 | O=C(O)CC1OCc2c(O)cccc21 (stereo not given) | inactive | –
8 | C=C(C)[C@@H]1CC[C@]2(C)CC[C@]3(C)[C@H](CC[C@@H]4[C@@]5(C)CC[C@H](O)C(C)(C)[C@@H]5CC[C@]43C)[C@@H]12 | inactive | –
9 | C[C@@]12CCC[C@@](C)(C(=O)O)[C@H]1CC[C@]13C[C@H]4C[C@H](O[C@@]4(C)C1)[C@H]32 | inactive | –
10 | COC1C(O)C(OC(N)=O)C(Oc2ccc3c(O)c(NC(=O)c4ccc(O)c(CC=C(C)C)c4)c(=O)oc3c2C)OC1(C)C (stereo not given) | inactive | –
11 | CC[C@H](C)C(NC(=O)[C@@H](NC)C(C)C)C(=O)NC1C(=O)N(C)[C@@H](C(C)O)C(=O)N[C@@H](C(C)C)C(=O)N(C)[C@@H](CC(C)C)C(=O)NC(C(C)C)C(=O)N(C)[C@@H](C(C)C)C(=O)N(C)[C@@H](Cc2c[nH]c3cccc(OC)c23)C(=O)N[C@@H](C(C)C)C(=O)N[C@@H]([C@H](O)c2ccccc2)C(=O)N[C@@H](C(C)C)C(=O)O[C@@H]1C (stereo partly drawn) (H-[NMeV][ξIle][ξThr(3R)(O-yl)][NMeThr(3ξ)]V[NMeL][ξV][NMeV][NMeTrp(4-OMe)]V[Phe(3R-OH)]V; ester 3-C) | inactive | –
12 | O=C(O)Cc1c[nH]c2ccccc12 | inactive | –
13 | CCCCCCCCCCCCCCCC(=O)OC/C=C(\C)CCCC(C)CC(C)C(C)C (stereo not given) | inactive | –
14 | C[C@@H]1C[C@H]2C[C@]3(CCCCN3C)[C@@H]3C[C@H]2[C@H](C1)N(C)C3 | inactive | –
15 | CC[C@H](C)[C@H](NC(=O)C(Cc1ccc(O)cc1)NC(=O)C(Cc1c[nH]c2ccccc12)NC(=O)[C@H](C)N)C(=O)N1C(C(=O)NC(Cc2ccc(O)cc2)C(=O)O)CC2(c3ccc(O)cc3)c3ccccc3NC12 (stereo not given in full) (H-A[ξW][ξY]I[X4][ξY]-OH) | inactive | –
16 | C[C@@]12CCC[C@@](C)(C(=O)O)[C@H]1C[C@@H](O)[C@]13C[C@H]4C[C@H](O[C@@]4(C)C1)[C@@H]23 | inactive | –
17 | CN1CC[C@]2(c3cccc4c3N[C@@H]3N(C)CC[C@]43[C@@]34CCN(C)[C@@H]3Nc3ccccc34)c3ccccc3N[C@H]12 | 14.9 µM (active) | –
18 | O=C1C[C@@H](c2ccc(O)c(-c3c(O)cc(O)c4c3O[C@H](c3ccc(O)cc3)CC4=O)c2)Oc2cc(O)cc(O)c21 | inactive | –
19 | CC1=CC2=C[C@H](C)C[C@@]23OC(=C(C)C3=O)CC(C)(C)/C=C/C1=O | 0.265 µM (active) | –
20 | CNc1ccc(Cl)cc1C(=O)OC[C@]1(C)[C@H]2CC[C@]3(C)[C@@H](C[C@@H](OC)[C@H](C)[C@H]3C3=C(O)C(=O)OC3O)[C@]2(C)CC[C@H]1O (stereo not given in full) | inactive | –

Row | Structure (SMILES) | Potency | activity change, negative = inhibition
21 | C=C[C@@]1(C)CC[C@@H]([C@H](C)C(=O)/C=C/C(C)C)O1 | inactive | –
22 | CC1C(=O)C23CCC1C[C@]21O[C@@H]2C(C)(C)C=CC(=O)[C@@]23COC1=O (stereo not given in full) | inactive | –
23 | COc1ccc2oc3c(OC)c(OC)c(OC)c(OC)c3c(=O)c2c1 | – | 0.76% [at 7.64 µM]
24 | CC1=CC[C@@]2(C[C@@H]1O)[C@@H](C(=O)O)CC[C@H]2C(C)C | inactive | –
25 | OCc1ccc2ocnc2c1 | inactive | –
26 | CCCCCC[C@H](CCCCC[C@@H](O)C(N)=O)OC(=O)[C@@H]1CC=CN1C(=O)c1ccccc1O | inactive | –
27 | COc1c(O)cc2oc(-c3ccccc3)cc(=O)c2c1O | 9.41 µM (active) | –
28 | C=C1C[C@@]23C=CC(=O)[C@@](C)(CCC(=O)Nc4c(O)ccc(C(=O)O)c4O)C2C[C@@H]1C(O)C3 (stereo not given in full) | inactive | –
29 | C/C(=C\[C@H](C)C(=O)CCCC1CC(=O)NC(=O)C1)C(O)[C@@H](C)[C@H](O)C/C=C/CC/C=C/C(=O)O (stereo not given in full) | inactive | –
30 | C[C@@H]1O[C@@H](O[C@@H]2[C@@H](O)[C@H](O[C@@H]3[C@@H](O)[C@@H](O)C(O[C@H]4[C@H](OC(=O)[C@]56CCC(C)(C)C[C@H]5C5=CCC7[C@@]8(C)C[C@H](O)[C@H](O[C@@H]9C[C@H](CO)[C@@H](O)[C@H](O)[C@H]9O)[C@@](C)(CO)C8[C@H](O)C[C@@]7(C)[C@]5(C)CC6)OC[C@H](O)[C@@H]4O)O[C@H]3C)OC[C@H]2O)[C@H](O)[C@H](O)[C@H]1O (stereo not given in full) | inactive | –
31 | O=C(O)CC1OC(=O)c2c(O)cccc21 (stereo not given) | inactive | –
32 | O=C(O)[C@@]12COC3(O)C1CCN1CC[C@H]3[C@@H]1c1c2[nH]c2ccccc12 | inactive | –
33 | C[C@]12CC[C@]3(C1)[C@H](CC2=O)CC(OC(=O)c1ccccc1)[C@H]1[C@@](CO)(C(=O)O)CCC[C@@]13C (stereo not given in full) | inactive | –
34 | CCCCCCCCCC(=O)[C@@H]1C(=O)N[C@@H](CC(C)C)C(=O)N[C@H](C)C(=O)N2CCC[C@H]2C(=O)N[C@@H](C(C)C)C(=O)N[C@H]2CS[C@H]1CNC2=O (cyclo(L[dA]PV[X1])) | inactive | –
35 | CC(=O)O[C@@H]1C=C2C(=O)OC[C@]2(O)[C@@]2(C)CCCC(C)(C)[C@H]12 | 7.47 µM (active) | –
36 | C[C@H]1C[C@@H]([C@@H]2CC[C@]34O[C@H](CC[C@@]35C[C@H](C)C(=O)O5)CN24)OC1=O | inactive | –
37 | COc1ccc([C@@H]2c3cc(OC)c(OC)cc3C(=O)C(C)C2C)cc1OC (stereo not given in full) | inactive | –
38 | CO[C@H]1/C=C/CC[C@@H](S[C@@H]2O[C@H](CO)[C@@H](O)[C@H](O)[C@H]2O)CC(=O)O[C@@H](/C(C)=C/[C@H](C)C(=O)CCCC2CC(=O)NC(=O)C2)[C@@H](C)[C@@H]1O | 2.11 µM (active) | –
39 | C=C1[C@H]2CC[C@@]3(C=CC(=O)[C@@](C)(CCC(=O)Nc4c(O)ccc(C(=O)O)c4O)C3C2)[C@H]1O (stereo not given in full) | inactive | –
40 | C=CC(C)(C)C(=O)[C@@H](C)[C@@H]1CC[C@](C)(C=C)O1 | inactive | –
